Inconclusive results are not listed. The source made the active and inactive calls. Unless noted, calls come from the whole dose curve.
Assays:
[1] = target: Estrogen receptor (Homo sapiens) (UniProt P03372); assay: qHTS assay for small molecule antagonists of estrogen receptor alpha signaling (AID 588513; active = well fitted curve in the direction sought with a large enough effect in the signal ratio, with a control signal flat, not every such curve was filed as active; the % refers to the signal ratio; note: % is set by controls: 0 for no effect and ±100 for the full control effect)
How it was run: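 ER-alpha-UAS-bla GripTite HEK 293 cells in medium with 2% charcoal/dextran-treated FBS were preincubated 4 h at 37 C, dosed with compound (1:2 titration), stimulated with 0.5nM 17-beta-estradiol for 18 h, then read by CCF4 beta-lactamase fluorescence.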

[2] = target: Androgen receptor (Homo sapiens) (UniProt P10275); assay: qHTS assay for small molecule agonists of androgen receptor signaling (AID 588515; active = well fitted curve in the direction sought with a large enough effect in the signal ratio, with a control signal flat; the % refers to the signal ratio; note: % is set by controls: 0 for no effect and ±100 for the full control effect); conditions: AR-UAS-bla HEK293, beta-lactamase ratio, agonist 16 h; stronger effect = higher value
How it was run: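 EC50 and efficacy came from Hill fits of titrations (up to 92 uM) normalized to 30 nM R1881 as 100% and DMSO as 0%. Compound exposure was 16 h at 37 C on AR-UAS-bla HEK293 cells, with a 405/460/530 nm CCF4 fluorescence read.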

[3] = target: Androgen receptor (Homo sapiens) (UniProt P10275); assay: qHTS assay for small molecule antagonists of androgen receptor signaling (AID 588516; active = well fitted curve in the direction sought with a large enough effect in the signal ratio, with a control signal flat, not every such curve was filed as active; the % refers to the signal ratio; note: % is set by controls: 0 for no effect and ±100 for the full control effect)
How it was run: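 AR-UAS-bla-GripTite HEK 293 cells (2000/well, 5 h at 37 C) received compound titrations, then R1881 at 10 nM final; after 16 h at 37 C, CCF4 dye 2 h RT, beta-lactamase fluorescence read; IC50 from Hill fits.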

[4] = target: Bile acid receptor (Homo sapiens) (UniProt Q96RI1); assay: qHTS assay for small molecule antagonists of farnesoid X receptor signaling (AID 588526); note: % is set by controls: 0 for no effect and ±100 for the full control effect
How it was run: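 Concentration-response titrations were fitted to the Hill equation for half-maximal inhibition and maximal response, with data normalised to 50 uM chenodeoxycholic acid and DMSO control wells. Cells: FXR-UAS-bla HEK293T, dialyzed FBS.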

[5] = target: Bile acid receptor (Homo sapiens) (UniProt Q96RI1); assay: qHTS assay for small molecule agonists of farnesoid X receptor signaling (AID 588527); conditions: HEK293T FXR-UAS-bla, beta-lactamase ratio, 16 h; activation: stronger effect = higher value;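 note: series mostly up to about 77 µM; 0% = vehicle basal and 100% = reference agonist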
How it was run: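 Agonist-mode beta-lactamase reporter in GeneBLAzer FXR-UAS-bla HEK293T cells, titration up to 92 uM, 16 h exposure at 37 C, CCF4 fluorescence. Response scaled to DMSO (0%) and 100 uM chenodeoxycholic acid (100%), then Hill-fitted for EC50 and efficacy.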

[6] = target: Glucocorticoid receptor (Homo sapiens) (UniProt P04150); assay: qHTS assay for small molecule agonists of glucocorticoid receptor signaling (AID 588532; active = well fitted curve in the direction sought with a large enough effect in the signal ratio, with a control signal flat; the % refers to the signal ratio;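 note: 100% = dexamethasone at 0.1 µM and 0% = DMSO only wells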); conditions: HeLa MMTV-bla, beta-lactamase ratio, agonist, 18 h; stronger effect = higher value; percent of dexamethasone control, DMSO zero
How it was run: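 Stimulation of a glucocorticoid response element-driven beta-lactamase gene was measured in HeLa cells. Responses were scaled between DMSO basal and 0.1 uM dexamethasone, then fitted for half-maximal stimulation.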

[7] = target: Glucocorticoid receptor (Homo sapiens) (UniProt P04150); assay: qHTS assay for small molecule antagonists of glucocorticoid receptor signaling (AID 588533; active = well fitted inhibition curve with a large enough effect in the signal ratio, with a control signal flat, not every such curve was filed as active; the % refers to the signal ratio)
How it was run: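 Antagonist-mode qHTS: compound titrations added to GRE-bla HeLa cells, then dexamethasone 2 nM final; 18 h, 37 C. CCF4 FRET fluorescence normalized to dexamethasone and DMSO; IC50 from Hill fit.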

[8] = target: Peroxisome proliferator-activated receptor delta (Homo sapiens) (UniProt Q03181); assay: qHTS assay for small molecule agonists of peroxisome proliferator-activated receptor delta signaling (AID 588534);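 note: 0% = DMSO basal wells and 100% = positive control agonist at 10 µM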
How it was run: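 Fluorescence from CCF4 substrate cleavage by beta-lactamase reporter, read 2 hrs at RT, measured agonist activity. Compounds were tested with 18 hrs exposure at 37 C. Concentration-response data fitted to Hill equation.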

[9] = qHTS assay for small molecule antagonists of peroxisome proliferator-activated receptor delta signaling (AID 588535; active = well fitted inhibition curve with a large enough effect in the signal ratio, with a control signal flat, not every such curve was filed as active; the % refers to the signal ratio;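 for max response: cells co-treated with a PPAR-delta agonist as stimulator during compound exposure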); conditions: HEK293T PPARd-UAS-bla, beta-lactamase FRET ratio, 18 h; 460 nm channel
How it was run: (§1)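 Reporter: UAS-bla under PPAR-delta response element, HEK293T host. Medium: 2% charcoal/dextran FBS. Dosing: titration, 18 hrs, 37 C. Detection: CCF4, 2 hrs RT, 405 ex/460 and 530 em.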

[10] = target: Peroxisome proliferator-activated receptor delta (Homo sapiens) (UniProt Q03181); assay: as above
How it was run: as §1

[11] = target: Peroxisome proliferator-activated receptor gamma (Homo sapiens) (UniProt P37231); assay: qHTS assay for small molecule agonists of peroxisome proliferator-activated receptor gamma signaling (AID 588536; active = well fitted curve in the direction sought with a large enough effect in the signal ratio, with a control signal flat, not every such curve was filed as active; the % refers to the signal ratio;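 note: 0% = DMSO basal wells and 100% = rosiglitazone at 2 µM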)
How it was run: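 Ratiometric blue/green fluorescence (405 nm excitation; 460 and 530 nm emission) from CCF4-loaded HEK293 reporter cells serves as signal. Exposure to test compounds lasts 16 h at 37 C in medium containing 1% charcoal/dextran-treated serum.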

[12] = qHTS assay for small molecule agonists of retinoid X receptor alpha signaling (AID 588544); conditions: HEK293T RXRa-UAS-bla, beta-lactamase reporter, 18 h; 530 nm emission;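 for activation: 0% = DMSO basal wells and 100% = reference agonist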
[13] = target: Retinoic acid receptor RXR-alpha (Homo sapiens) (UniProt P19793); assay: as above
[14] = target: Thyroid hormone receptor beta (Homo sapiens) (UniProt P10828); assay: qHTS assay for small molecule agonists of thyroid hormone receptor beta signaling (AID 588545);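 note: 0% = DMSO only and 100% = 10 nM T3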
How it was run: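 Compounds were tested as agonists in TR-UAS-bla-GripTite HEK 293 cells. After 18 hrs at 37 C, CCF4 substrate was added and fluorescence read after 2 hrs at room temperature.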

[15] = qHTS assay for small molecule antagonists of retinoid X receptor alpha signaling (AID 588546; active = well fitted inhibition curve with a large enough effect in the signal ratio, with a control signal flat, not every such curve was filed as active; the % refers to the signal ratio); conditions: HEK293T RXRa-UAS-bla, beta-lactamase ratio, antagonist mode; measured here: W530 green channel, cytotoxicity proxy
How it was run: (§2)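 Beta-lactamase reporter inhibition, read as CCF4 fluorescence ratio (ex 405, em 460/530 nm) after 2 h at RT. HEK293T UAS-bla cells, 2500/well, were stimulated with 9-cis-RA at 500 or 100 nM final alongside test compound for 18 h at 37 C.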

[16] = target: Retinoic acid receptor RXR-alpha (Homo sapiens) (UniProt P19793); assay: as above; conditions: HEK293T RXRa-UAS-bla, beta-lactamase ratio, antagonist mode
How it was run: as §2

[17] = target: Thyroid hormone receptor beta (Homo sapiens) (UniProt P10828); assay: qHTS assay for small molecule antagonists of thyroid hormone receptor beta signaling (AID 588547; active = well fitted inhibition curve with a large enough effect in the signal ratio, with a control signal flat, not every such curve was filed as active; the % refers to the signal ratio); conditions: TR-UAS-bla HEK293, beta-lactamase ratio, antagonist mode, 18 h
How it was run: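 TR-UAS-bla GripTite HEK293 cells in 2% charcoal/dextran FBS medium were preincubated 4 h at 37 C, given compound (0.59 nM to 92 uM) plus 0.4 nM T3 (final) for 18 h, then CCF4 for 2 h at RT; Hill fit gave IC50.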

[18] = qHTS assay for small molecule agonists of the antioxidant response element (ARE) signaling pathway (AID 651741; active = well fitted activation curve with a large enough effect in the signal ratio; the % refers to the signal ratio; note: % of control where 0% means no effect)
How it was run: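 Compounds in DMSO are pinned onto HepG2 ARE-bla cells (2,000/well) that were preincubated 5 h; plates stay 16 h at 37 C, then beta-lactamase activity is detected with LiveBLAzer B/G substrate by fluorescence.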

[19] = qHTS assay for small molecule activators of the nuclear factor-kappa B (NF-kB) signaling pathway (AID 651749; active = well fitted activation curve with a large enough effect in the signal ratio; the % refers to the signal ratio; note: series mostly up to about 77 µM; % of control where 0% means no effect); conditions: NF-kB-bla ME-180 cells, beta-lactamase FRET ratio, 16 h; activation: stronger effect = higher value
How it was run: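 Screening used 2,000 ME-180 reporter cells per well exposed to pinned compound (23 nL) or DMSO; after 16 hr at 37C, beta-lactamase expression under NF-kB control was assessed through FRET.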

[20] = target: Peroxisome proliferator-activated receptor alpha (Homo sapiens) (UniProt Q07869); assay: qHTS assay for small molecule agonists of the peroxisome proliferator-activated receptor alpha (PPARalpha) signaling pathway (AID 651778; active = well fitted curve in the direction sought with a large enough effect; an effect the other way counts as inactive or inconclusive; note: % of control where 0% means no effect); conditions: PathHunter PPARalpha complementation, chemiluminescence, 6 h; stronger effect = higher value
How it was run: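 Cells plated at 2,000/well and held overnight at 37 C, 5% CO2, then compound added by pin tool for 6 hr; after PathHunter detection reagent and 60 min at room temperature, chemiluminescence from enzyme complementation was read.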

[21] = qHTS assay for small molecule agonists of the antioxidant response element (ARE) signaling pathway measured by Nrf2-dependant transcriptional activity (AID 720636; active = well fitted curve in the direction sought with a large enough effect in the repeat runs; an effect the other way counts as inactive or inconclusive; note: % of control where 0% means no effect)
How it was run: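 Nrf2-dependent transcription read as ONE-Glo luciferase signal from ARE-luc HepG2 reporter cells after 16 hr compound treatment at 37 C, 5% CO2, in assay medium with 1% dialyzed FBS.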

[22] = qHTS assay for small molecule agonists of the antioxidant response element (ARE) signaling pathway measured by Nrf2-dependant transcriptional activity - cell viability counter screen (AID 720653; active = well fitted curve in the direction sought with a large enough effect in the repeat runs; an effect the other way counts as inactive or inconclusive; note: % is set by controls: 0 for no effect and ±100 for the full control effect); conditions: ARE-bla HepG2 viability, CellTiter-Glo ATP luminescence, 16 h; max response: stronger effect = lower value
How it was run: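 ARE-bla HepG2 cells (2,000/well) rested 5 hrs at 37C/5% CO2, then exposed to compounds in DMSO for 16 hrs. Viability was read in the same wells as intracellular ATP by luminescence, 30 min at room temperature after reagent addition.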

[23] = qHTS assay for cell viability of HEK293 cells (AID 743288; active = well fitted curve in the direction sought with a large enough effect; an effect the other way counts as inactive or inconclusive; note: % is set by controls: 0 for no effect and ±100 for the full control effect; nearly all actives have a fitted effect of over 50% in size); conditions: ATP luminescence (CellTiter-Glo), 18 h; max response: stronger effect = lower value
How it was run: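 Parental HEK293 cells were seeded at 2,000 cells/well, rested at least 5 h at 37 C, then exposed to compounds in DMSO for 18 h at 37 C. Viability was read as ATP-dependent luciferase luminescence after 30 min at room temperature.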

[24] = qHTS assay for cell viability of the p53RE-bla HCT-116 cell line (AID 743292; active = well fitted curve in the direction sought with a large enough effect; an effect the other way counts as inactive or inconclusive; note: % is set by controls: 0 for no effect and ±100 for the full control effect; nearly all actives have a fitted effect of over 55% in size)
How it was run: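 ATP-based luminescent viability (CellTiter-Glo, 30 min RT) after 16 h compound treatment at 37 C of p53RE-bla HCT-116 cells, seeded at 4,000 cells/well and rested 5 h before dosing.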

[25] = target: Nuclear receptor subfamily 1 group I member 2 (Rattus norvegicus) (UniProt Q9R1A7); assay: qHTS assay for small molecule activators of the rat pregnane X receptor (rPXR) signaling pathway (AID 651751; call rule not given here; note: 0% is about no effect); conditions: rPXR reporter cells, luciferase (One-Glo), 24 h
[26] = qHTS assay for small molecule activators of the human pregnane X receptor (PXR) signaling pathway (AID 720659; call rule not given here; note: 0% is about no effect)

Bile acid receptor (Homo sapiens), sequence (Q96RI1 whole entry, looked up): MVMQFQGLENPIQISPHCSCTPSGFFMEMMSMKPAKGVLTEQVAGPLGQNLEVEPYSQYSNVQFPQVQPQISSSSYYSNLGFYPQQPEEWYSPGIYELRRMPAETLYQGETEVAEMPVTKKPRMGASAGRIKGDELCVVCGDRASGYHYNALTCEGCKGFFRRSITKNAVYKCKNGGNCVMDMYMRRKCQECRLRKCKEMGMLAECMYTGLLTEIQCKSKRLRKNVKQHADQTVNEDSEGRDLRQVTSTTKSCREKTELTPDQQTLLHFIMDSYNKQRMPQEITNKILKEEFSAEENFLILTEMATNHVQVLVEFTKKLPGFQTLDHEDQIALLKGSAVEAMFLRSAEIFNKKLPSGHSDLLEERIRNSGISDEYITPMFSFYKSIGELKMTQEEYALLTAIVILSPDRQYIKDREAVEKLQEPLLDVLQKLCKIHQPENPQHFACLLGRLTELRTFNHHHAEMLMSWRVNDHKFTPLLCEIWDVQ
Retinoic acid receptor RXR-alpha (Homo sapiens), sequence (P19793 whole entry, looked up): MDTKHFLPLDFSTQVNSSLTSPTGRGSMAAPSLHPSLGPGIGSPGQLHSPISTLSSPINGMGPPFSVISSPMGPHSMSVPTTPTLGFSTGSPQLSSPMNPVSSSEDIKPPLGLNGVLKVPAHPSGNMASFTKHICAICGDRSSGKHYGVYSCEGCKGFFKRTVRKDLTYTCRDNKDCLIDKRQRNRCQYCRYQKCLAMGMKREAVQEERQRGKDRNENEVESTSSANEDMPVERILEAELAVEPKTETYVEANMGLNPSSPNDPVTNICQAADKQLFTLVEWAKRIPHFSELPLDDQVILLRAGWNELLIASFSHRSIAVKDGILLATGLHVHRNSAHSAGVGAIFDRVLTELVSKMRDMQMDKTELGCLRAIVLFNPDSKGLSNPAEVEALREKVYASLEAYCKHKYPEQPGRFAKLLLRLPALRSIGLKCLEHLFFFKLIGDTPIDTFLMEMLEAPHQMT
Glucocorticoid receptor (Homo sapiens), sequence (P04150 whole entry, looked up): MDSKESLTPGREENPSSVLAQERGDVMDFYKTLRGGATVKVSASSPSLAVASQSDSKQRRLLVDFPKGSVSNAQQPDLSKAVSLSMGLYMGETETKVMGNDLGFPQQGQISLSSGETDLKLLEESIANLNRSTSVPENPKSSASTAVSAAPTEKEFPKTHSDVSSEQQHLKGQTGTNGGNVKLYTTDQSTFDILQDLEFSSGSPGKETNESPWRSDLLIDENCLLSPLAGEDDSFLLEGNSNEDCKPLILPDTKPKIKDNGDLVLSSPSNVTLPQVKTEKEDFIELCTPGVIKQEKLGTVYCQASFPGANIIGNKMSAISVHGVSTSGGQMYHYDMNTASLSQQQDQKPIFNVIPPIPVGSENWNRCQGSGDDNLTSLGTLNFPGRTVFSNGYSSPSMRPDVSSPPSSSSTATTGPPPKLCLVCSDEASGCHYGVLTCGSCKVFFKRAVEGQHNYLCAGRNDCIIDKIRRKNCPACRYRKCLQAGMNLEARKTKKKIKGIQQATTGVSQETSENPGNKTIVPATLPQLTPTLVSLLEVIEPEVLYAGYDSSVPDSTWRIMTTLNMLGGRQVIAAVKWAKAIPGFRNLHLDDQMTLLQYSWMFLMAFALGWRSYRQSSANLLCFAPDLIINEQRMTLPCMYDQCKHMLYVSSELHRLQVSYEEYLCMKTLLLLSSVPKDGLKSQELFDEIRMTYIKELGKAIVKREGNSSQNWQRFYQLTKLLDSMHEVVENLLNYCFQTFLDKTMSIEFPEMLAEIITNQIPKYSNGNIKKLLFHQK
Thyroid hormone receptor beta (Homo sapiens), sequence (P10828 whole entry, looked up): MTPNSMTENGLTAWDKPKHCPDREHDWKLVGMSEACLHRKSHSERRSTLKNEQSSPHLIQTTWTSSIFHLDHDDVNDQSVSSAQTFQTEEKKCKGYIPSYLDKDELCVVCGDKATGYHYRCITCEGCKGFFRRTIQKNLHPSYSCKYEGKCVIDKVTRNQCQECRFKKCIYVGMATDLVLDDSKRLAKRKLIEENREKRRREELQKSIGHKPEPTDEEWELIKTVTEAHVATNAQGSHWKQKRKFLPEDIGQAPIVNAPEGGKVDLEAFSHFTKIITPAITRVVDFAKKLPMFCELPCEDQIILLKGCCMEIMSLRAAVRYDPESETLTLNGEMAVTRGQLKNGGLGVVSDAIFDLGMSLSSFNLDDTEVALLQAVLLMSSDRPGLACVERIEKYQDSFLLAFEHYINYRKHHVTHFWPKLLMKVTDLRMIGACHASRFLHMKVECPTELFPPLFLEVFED
Peroxisome proliferator-activated receptor delta (Homo sapiens), sequence (Q03181 whole entry, looked up): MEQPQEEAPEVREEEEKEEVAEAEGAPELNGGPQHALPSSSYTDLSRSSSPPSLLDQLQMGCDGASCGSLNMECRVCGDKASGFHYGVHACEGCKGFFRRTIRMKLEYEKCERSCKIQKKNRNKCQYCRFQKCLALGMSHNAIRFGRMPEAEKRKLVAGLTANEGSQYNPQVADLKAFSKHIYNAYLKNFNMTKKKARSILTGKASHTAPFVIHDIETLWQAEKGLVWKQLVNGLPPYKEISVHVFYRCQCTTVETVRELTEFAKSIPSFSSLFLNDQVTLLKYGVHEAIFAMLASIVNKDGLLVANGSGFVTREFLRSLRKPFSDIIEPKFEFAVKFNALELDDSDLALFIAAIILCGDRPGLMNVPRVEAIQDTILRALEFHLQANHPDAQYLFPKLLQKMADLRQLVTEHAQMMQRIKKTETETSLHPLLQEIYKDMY
Androgen receptor (Homo sapiens), sequence (P10275 whole entry, looked up): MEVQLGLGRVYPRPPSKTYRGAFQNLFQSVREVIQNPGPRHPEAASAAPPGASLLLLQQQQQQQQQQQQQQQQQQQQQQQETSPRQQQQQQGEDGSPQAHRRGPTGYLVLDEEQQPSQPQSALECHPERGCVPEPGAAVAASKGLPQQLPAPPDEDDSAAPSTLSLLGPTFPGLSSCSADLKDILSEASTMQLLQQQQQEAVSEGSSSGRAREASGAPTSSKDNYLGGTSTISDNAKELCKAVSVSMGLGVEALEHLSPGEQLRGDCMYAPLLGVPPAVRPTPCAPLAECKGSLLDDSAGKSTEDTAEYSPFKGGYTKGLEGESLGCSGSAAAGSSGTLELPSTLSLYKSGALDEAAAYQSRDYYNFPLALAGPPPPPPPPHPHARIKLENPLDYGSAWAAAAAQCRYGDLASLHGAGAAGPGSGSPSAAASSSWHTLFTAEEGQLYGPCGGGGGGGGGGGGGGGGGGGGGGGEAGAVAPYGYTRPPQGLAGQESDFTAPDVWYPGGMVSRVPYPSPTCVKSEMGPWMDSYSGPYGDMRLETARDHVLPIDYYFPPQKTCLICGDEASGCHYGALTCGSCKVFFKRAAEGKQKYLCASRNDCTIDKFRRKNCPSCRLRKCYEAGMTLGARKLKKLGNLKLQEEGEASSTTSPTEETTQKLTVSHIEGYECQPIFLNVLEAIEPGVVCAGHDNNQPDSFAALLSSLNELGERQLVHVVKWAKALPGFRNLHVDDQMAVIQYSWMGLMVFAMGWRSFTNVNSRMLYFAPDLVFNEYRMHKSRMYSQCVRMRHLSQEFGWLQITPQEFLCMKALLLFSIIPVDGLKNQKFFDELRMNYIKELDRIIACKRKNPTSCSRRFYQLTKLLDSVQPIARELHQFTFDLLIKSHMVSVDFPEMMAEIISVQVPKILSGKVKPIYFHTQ
Nuclear receptor subfamily 1 group I member 2 (Rattus norvegicus), sequence (Q9R1A7 whole entry, looked up): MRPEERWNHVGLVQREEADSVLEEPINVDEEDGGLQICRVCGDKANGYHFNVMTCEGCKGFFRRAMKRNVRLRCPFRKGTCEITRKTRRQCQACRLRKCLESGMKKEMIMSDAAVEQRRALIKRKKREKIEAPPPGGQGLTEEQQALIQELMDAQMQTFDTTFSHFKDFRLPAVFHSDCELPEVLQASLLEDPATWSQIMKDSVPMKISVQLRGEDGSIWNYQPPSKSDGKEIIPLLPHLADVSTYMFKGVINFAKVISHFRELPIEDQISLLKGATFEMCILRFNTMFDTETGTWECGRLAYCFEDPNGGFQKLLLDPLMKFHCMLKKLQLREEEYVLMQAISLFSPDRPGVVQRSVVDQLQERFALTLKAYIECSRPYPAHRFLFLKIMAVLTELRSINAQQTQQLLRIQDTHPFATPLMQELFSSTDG
Peroxisome proliferator-activated receptor gamma (Homo sapiens), sequence (P37231 whole entry, looked up): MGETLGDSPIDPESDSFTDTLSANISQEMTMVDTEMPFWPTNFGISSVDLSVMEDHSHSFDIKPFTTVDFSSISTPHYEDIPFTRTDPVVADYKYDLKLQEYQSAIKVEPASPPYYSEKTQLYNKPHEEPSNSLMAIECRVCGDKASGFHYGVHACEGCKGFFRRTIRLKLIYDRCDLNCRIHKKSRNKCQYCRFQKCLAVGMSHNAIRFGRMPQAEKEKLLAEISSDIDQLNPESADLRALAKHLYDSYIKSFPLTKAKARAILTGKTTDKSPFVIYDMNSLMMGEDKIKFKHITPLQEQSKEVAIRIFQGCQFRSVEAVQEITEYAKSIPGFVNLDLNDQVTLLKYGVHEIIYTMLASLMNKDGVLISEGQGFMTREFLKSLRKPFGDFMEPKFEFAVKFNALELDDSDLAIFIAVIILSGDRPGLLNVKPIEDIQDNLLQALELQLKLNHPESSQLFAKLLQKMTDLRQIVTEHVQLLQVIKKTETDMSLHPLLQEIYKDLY
Peroxisome proliferator-activated receptor alpha (Homo sapiens), sequence (Q07869 whole entry, looked up): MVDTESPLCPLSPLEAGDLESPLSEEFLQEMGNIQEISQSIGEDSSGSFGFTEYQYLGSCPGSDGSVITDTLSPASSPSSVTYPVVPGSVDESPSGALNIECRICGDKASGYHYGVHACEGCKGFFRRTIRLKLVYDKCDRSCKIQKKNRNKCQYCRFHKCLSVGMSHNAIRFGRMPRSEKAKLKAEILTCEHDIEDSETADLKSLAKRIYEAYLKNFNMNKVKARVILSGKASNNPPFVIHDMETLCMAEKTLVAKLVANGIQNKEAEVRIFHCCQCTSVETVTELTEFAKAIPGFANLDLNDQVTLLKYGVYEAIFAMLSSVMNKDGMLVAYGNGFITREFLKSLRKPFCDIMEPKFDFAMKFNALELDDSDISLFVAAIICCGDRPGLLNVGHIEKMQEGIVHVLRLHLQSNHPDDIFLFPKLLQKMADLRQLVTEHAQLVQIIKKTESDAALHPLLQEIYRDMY

CCCCOP(=O)(O)OCCCC
-2.61%: max response [15]
-20.1%: max response [12]
inactive: Potency [1] | activation [2] -1.97% | outcome [3] | Potency [4] | activation [5] 1.99% | activation [6] -1.37% | Potency [7] | Potency [8] | outcome [10] | outcome [11] | outcome [13] | Potency [14] | max response [16] -17.7% | activity change % (negative = inhibition) [17] 3.56% | Potency [18] | activation [19] 1.33% | max response [20] -1.16% | Potency [21] | max response [22] -8.15% | max response [23] -9.76% | outcome [24] | max response [25] 5.92% | outcome [26]
24.1%: max response [9]

Reference: PubChem BioAssay (NCATS)
